In the library only some 1.2% were active in any assay of this set; here they are far more common.
PfHsp40 rescue: restores yeast growth despite PfHsp40 toxicity; growth rescue, % at 12.5 µM; AID 504582; 340,000 tested, 0.68% active; S. cerevisiae expressing PfHsp40, growth rescue, ATP luminescence; in the data active means growth rescue above about 28%, passing the limit was not always enough;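 further: yeast W303a lacking pdr1 and pdr3 grown in galactose medium; growth measured after three days at 30 °C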
TcdB inh: blocks C. difficile toxin B glycohydrolase activity; P18177; TcdB glycohydrolase enzymatic assay, plate reader; inhibition, % at 9.99 µM; 350,000 tested, 0.24% active; in the data active means inhibition above about 10%
Target sequence (P18177 whole entry, looked up): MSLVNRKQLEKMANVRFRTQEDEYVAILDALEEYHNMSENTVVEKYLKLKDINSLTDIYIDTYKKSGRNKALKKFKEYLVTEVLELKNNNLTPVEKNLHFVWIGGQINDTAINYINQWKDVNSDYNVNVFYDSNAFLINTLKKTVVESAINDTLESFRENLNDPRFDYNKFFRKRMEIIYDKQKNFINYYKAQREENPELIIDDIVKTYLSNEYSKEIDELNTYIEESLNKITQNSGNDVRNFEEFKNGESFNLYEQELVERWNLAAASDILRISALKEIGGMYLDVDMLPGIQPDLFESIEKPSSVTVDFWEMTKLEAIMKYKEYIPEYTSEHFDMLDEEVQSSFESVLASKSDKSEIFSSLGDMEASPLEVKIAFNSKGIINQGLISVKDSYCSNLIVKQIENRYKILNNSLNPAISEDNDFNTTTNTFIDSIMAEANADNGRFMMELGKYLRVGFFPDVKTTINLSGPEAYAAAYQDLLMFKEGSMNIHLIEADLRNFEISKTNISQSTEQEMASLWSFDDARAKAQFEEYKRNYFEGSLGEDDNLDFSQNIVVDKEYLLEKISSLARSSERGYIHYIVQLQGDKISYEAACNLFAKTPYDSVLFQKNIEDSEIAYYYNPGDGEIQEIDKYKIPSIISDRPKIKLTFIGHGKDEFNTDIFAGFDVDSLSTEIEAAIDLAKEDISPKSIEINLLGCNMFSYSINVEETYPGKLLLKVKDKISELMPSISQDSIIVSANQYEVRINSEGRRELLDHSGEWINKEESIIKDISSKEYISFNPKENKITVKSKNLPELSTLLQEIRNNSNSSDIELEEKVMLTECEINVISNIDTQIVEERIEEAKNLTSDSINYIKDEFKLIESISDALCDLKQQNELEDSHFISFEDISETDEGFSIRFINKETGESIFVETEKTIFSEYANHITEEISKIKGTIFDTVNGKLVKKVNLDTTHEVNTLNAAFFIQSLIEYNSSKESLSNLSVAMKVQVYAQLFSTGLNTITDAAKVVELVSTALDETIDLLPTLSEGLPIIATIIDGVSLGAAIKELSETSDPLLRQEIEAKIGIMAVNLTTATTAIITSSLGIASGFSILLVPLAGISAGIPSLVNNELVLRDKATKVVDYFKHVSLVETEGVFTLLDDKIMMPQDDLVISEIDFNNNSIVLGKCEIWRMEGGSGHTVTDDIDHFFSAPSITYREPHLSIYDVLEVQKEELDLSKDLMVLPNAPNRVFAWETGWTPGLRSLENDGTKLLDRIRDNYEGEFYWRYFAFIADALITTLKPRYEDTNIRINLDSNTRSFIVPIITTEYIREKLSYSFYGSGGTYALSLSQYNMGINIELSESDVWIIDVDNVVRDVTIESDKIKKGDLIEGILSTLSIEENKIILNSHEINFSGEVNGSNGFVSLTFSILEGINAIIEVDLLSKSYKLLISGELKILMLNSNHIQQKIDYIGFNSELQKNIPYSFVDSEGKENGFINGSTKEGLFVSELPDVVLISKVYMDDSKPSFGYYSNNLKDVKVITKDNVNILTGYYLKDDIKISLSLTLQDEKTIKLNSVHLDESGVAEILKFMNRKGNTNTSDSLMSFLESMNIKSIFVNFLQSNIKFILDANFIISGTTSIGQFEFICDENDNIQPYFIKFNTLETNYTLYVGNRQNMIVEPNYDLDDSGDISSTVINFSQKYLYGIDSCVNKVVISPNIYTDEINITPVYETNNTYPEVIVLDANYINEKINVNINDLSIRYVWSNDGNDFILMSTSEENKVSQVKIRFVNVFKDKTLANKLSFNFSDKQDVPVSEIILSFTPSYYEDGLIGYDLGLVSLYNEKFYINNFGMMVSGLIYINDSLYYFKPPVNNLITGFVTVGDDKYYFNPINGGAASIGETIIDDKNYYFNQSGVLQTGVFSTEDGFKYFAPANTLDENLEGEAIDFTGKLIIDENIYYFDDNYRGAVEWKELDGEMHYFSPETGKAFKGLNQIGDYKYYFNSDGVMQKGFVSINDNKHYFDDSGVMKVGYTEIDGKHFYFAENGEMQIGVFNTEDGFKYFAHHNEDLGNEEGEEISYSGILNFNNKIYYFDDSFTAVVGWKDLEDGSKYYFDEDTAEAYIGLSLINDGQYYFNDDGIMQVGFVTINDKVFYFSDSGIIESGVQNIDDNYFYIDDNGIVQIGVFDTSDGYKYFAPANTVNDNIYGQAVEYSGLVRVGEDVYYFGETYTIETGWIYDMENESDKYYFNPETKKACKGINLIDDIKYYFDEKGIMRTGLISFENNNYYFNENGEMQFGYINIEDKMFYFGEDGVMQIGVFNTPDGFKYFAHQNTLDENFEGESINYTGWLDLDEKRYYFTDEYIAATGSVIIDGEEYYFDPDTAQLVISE
Sa RN4220 lethal: kills Staphylococcus aureus RN4220 | S. aureus RN4220 growth, OD600, 16 h | inhibition, % (test concentration not listed) | 330,000 tested, 0.33% active; in the data active means inhibition above about 85%;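 further: plate controls were untreated cells for no effect and reference antibiotic for full effect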
PrP UTR inh: inhibition of PrP 5' UTR reporter expression | cell-based PrP 5' UTR mRNA reporter, plate reader | AID 488862 | 340,000 tested, 0.35% active | inhibition, % (no concentration beside the values); in the data active means inhibition above about 52%; further: 0 = median of the neutral control wells
Sa ugtP lethal: kills S. aureus RN4220 lacking UgtP; S. aureus RN4220 ugtP deletion, OD600 growth, 16 h; 330,000 tested, 0.54% active; growth inhibition, % (test concentration not listed); in the data active means growth inhibition above about 68%;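 further: plate controls were untreated wells for no effect and antibiotic for full effect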
Starred values were filed as active, the others as inactive; ? = inconclusive; . = no result given; ! = not confirmed by another sample.

SMILES | PfHsp40 rescue | TcdB inh | Sa RN4220 lethal | PrP UTR inh | Sa ugtP lethal
CCOc1ccc(C(C)=O)cc1COC(=O)c1ccccc1C(=O)N(C)Cc1ccccc1 | 96* | 1 | 10 | -6 | 12
Cc1cc(CN2CCN(CCC#N)CC2)c(O)c(C2(C)CCCCC2)c1 | 0 | . | 16 | -2 | 84*
CC(C)c1cn(CC[C@@H]2CC[C@H](NS(=O)(=O)c3ccc(Cl)cc3)[C@@H](CO)O2)nn1 | . | 0 | . | . | .
CCc1ccc(C(=O)/C=C/c2ccc([N+](=O)[O-])o2)cc1 | 120* | . | 24 | -6 | 60
O=C(O)CCC(=O)c1ccc2sc3ccccc3c2c1 | 122* | -2 | . | 24 | .
CC(CCc1ccccc1)=NNC(=O)c1ccccc1 | . | . | 3 | . | 1
CCC(=O)N1CC[C@@H]2[C@H]1c1cc(-c3ccc(OC)cc3)ccc1N(C)[C@H]2CO | . | 11* | . | . | .
Cc1onc(-c2ccccc2)c1C(=O)NCc1ccc2c(c1)OCO2 | 0 | 1 | 9 | -1 | 4
CCCn1c2ccc(C(C)=NO)cc2c2cc(C(C)=NO)ccc21 | . | . | 5 | . | -12
Cc1cc(O)ccc1NC(=O)c1ccccc1 | 0 | 12* | 3 | -27 | 3
Cc1ccc(NC(=O)NCC2CC2(Cl)Cl)cc1 (stereo not drawn) | 1 | 1 | . | -102 | .
COc1cccc(NC(=O)N2CC[C@@H]3[C@H]2c2cc(-c4cccc(OC)c4)ccc2N(C)[C@H]3CO)c1 | . | 1 | . | . | .
CC(CSc1n[nH]c(=S)s1)c1ccccc1 (stereo not drawn) | ? | 2 | 12 | -15 | -5
C[C@]12CCC3C(CC[C@H]4C[C@@H](O)CC[C@]34C)[C@H]1CC[C@H]2O (stereo partly drawn) | 6 | 0 | 9 | -20 | 5
Oc1cc(-c2ccncc2)cc2cccnc12 | 12 | -5 | 101* | -19 | 95*
Brc1ccc(CSc2nnc(Cc3c[nH]c4ccccc34)o2)cc1 | 37* | . | 8 | -12 | 42
CC(=O)Nc1cccc(OCc2ccc(F)cc2)c1 | 70* | 2 | 8 | -31 | 12
Cc1ccc(C(=O)N2CCCC(C(=O)c3ccc(Cl)cc3C)C2)cn1 (stereo not drawn) | 1 | 1 | 1 | -20 | 2
COc1ccc(C#Cc2c(-c3ccccc3)n(-c3ccccc3)c3ccc(CO)cc23)cc1 | 65* | 1 | -10 | -2 | 0
O=C(NCc1nnc2c(C(F)(F)F)cc(Cl)cn12)c1cccnc1 | -1 | 12* | 4 | -18 | 6
C[C@@H]1CN([C@H](C)CO)C(=O)c2cc(NS(=O)(=O)c3ccccc3)ccc2O[C@@H](C)CCCCO[C@@H]1CN(C)Cc1ccncc1 | . | -2 | . | . | .
O=C(CSc1nnc(-c2ccccc2)n1-c1ccc(Cl)cc1)NN=Cc1ccco1 | . | . | -1 | . | 2
COc1ccc(N2CCN(C(=O)c3ccc(CS(=O)Cc4ccc(Cl)cc4)o3)CC2)cc1 (stereo not drawn) | -1 | -1 | -8 | -7 | 99*
Cc1ccc(NC2=C/C(=N\S(=O)(=O)c3cccs3)c3ccccc3C2=O)c(C)c1 | -2 | . | 11 | -41 | -5
O=c1[nH]cc(F)c(=O)[nH]1 | 256*! | 1 | . | -11 | .
SMILES | PfHsp40 rescue | TcdB inh | Sa RN4220 lethal | PrP UTR inh | Sa ugtP lethal
O=C(NCCO)c1c(-c2ccc3c(c2)OCO3)noc1-c1ccsc1 | 1 | 0 | . | -7 | .
COc1ccc(C=NNc2ncnc3sc4c(c23)CCCC4)cc1O | . | . | 2 | . | 15
S=c1[nH]c(-c2ccccc2)cs1 | 1 | 17* | . | -4 | .
Nc1ncnc(N)c1N=Nc1ccccc1 | 0 | 0 | 15 | -15 | 7
CCCC(CN1CCCC1CN1C(N)=NCC1Cc1ccccc1)N1CC(Cc2ccccc2)N(CCc2ccc(Cl)c(Cl)c2)C1=N (stereo not drawn) | . | . | 101* | . | 101*
O=C(Nc1nc(-c2cccs2)cs1)c1ccc(Cl)s1 | 0 | 0 | 61 | -17 | 94*
CCCCC(=O)NNC(=S)NC(=O)c1ccc(C)cc1 | 95* | 2 | 37 | -19 | 10
CCc1ccc(NC(=O)C2=CC(c3ccc(OC)cc3)=NS(=O)(=O)N2C)cc1 | 0 | 76* | 4 | -3 | 4
